# Key:
# Experiment in all cases: HT-SELEX; 20 mM HEPES pH 7, 140 mM KCl, 5 mM NaCl, 1 mM K2HPO4, 2 mM MgSO4, 100 uM EGTA, ZnSO4, 0.1% Tween20; room temperature, 1 h; high values mean tight binding
# Details in all cases: protein: ivt; tags: eGFP (N-terminal); dsDNA, one strand shown
# ZNF721 full-length = ZNF721 full-length (Homo sapiens, UniProt Q8TF20-2 1-923)
# In short: (§1)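 A tagged transcription factor, either full-length or its DNA-binding-domain fragment, was made in HEK293 lysate or cell-free extract, immobilised on beads and incubated with a randomized 40-base DNA library for 1 h at room temperature in HEPES/KCl low-stringency buffer containing Tween20. Washed beads were heat-eluted, and the bound DNA was PCR-amplified over successive cycles and Illumina-sequenced at ~3 million 60 bp reads per sample. The binding signal is the relative k-mer count in selected reads, where a higher value means tighter binding.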
# ZNF721 DBD1 = ZNF721 DBD1 (Homo sapiens, UniProt Q8TF20-2 29-461)
# ZNF721 DBD1, sequence (Q8TF20 17-449): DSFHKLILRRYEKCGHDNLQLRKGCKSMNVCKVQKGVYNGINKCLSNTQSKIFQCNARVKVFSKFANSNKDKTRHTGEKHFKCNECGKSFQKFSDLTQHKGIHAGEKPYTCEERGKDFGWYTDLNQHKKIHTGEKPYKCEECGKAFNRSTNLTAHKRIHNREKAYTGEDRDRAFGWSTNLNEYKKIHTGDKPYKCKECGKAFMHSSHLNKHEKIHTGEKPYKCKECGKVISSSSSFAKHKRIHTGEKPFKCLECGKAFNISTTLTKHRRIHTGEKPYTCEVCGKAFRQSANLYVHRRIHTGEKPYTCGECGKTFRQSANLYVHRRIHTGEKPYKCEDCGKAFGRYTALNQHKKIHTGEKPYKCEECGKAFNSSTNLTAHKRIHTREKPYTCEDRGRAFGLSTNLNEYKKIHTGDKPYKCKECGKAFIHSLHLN
# In short: as §1
# ZNF721 DBD2 = ZNF721 DBD2 (Homo sapiens, UniProt Q8TF20-2 395-923)
# ZNF721 DBD2, sequence (Q8TF20 383-911): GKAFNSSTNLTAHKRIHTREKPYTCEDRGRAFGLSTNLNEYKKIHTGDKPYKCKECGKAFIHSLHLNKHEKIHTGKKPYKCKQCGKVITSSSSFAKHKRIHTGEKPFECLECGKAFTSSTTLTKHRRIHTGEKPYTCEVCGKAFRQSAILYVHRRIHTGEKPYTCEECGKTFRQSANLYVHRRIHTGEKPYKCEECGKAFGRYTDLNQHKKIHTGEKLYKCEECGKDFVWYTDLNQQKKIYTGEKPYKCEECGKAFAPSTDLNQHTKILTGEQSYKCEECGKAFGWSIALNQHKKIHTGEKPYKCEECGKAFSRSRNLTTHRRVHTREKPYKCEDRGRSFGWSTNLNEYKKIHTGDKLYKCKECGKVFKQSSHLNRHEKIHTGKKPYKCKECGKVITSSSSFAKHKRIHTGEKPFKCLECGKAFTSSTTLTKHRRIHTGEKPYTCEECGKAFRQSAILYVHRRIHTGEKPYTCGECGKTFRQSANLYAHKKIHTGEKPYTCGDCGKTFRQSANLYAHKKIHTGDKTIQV
# In short: as §1
# ZNF721 full-length, sequence (Q8TF20 other isoform, or with tags, fused parts or gaps): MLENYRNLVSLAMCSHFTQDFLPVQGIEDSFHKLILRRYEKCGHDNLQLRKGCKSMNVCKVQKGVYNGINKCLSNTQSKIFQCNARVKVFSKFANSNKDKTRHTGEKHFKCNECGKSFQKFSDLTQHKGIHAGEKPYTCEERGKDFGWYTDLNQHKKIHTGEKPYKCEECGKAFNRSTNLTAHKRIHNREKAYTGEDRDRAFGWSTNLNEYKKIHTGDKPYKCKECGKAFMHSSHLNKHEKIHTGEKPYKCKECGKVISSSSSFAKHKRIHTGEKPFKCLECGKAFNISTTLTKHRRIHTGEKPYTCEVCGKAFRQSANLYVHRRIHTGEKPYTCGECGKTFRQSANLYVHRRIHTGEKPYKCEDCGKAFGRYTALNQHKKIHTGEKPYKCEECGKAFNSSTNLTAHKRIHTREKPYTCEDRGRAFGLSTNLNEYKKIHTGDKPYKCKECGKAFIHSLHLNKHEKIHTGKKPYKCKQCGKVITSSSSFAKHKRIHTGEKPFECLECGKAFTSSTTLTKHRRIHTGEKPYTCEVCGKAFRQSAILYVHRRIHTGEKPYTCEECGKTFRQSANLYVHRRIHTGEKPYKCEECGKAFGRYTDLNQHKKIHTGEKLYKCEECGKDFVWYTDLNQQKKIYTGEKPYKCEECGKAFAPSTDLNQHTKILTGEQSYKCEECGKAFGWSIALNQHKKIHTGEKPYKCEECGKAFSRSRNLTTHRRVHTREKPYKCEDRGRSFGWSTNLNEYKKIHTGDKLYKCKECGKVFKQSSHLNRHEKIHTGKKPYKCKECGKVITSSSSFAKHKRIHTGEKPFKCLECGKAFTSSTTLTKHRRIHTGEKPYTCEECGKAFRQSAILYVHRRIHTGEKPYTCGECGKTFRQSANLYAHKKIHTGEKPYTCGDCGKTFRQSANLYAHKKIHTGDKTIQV
Sequence,binding signal (ZNF721 full-length),binding signal (ZNF721 DBD1),binding signal (ZNF721 DBD2)
GCCCCCCCCC,0.112 relative 10-mer count,0.00367 relative 10-mer count,0.00276 relative 10-mer count
CACCCCACAC,0.138 relative 10-mer count,0.0055 relative 10-mer count,0.00875 relative 10-mer count
CCTACCACCC,0.111 relative 10-mer count,0.00619 relative 10-mer count,0.0101 relative 10-mer count
ACAGCGTACC,0.193 relative 10-mer count,0.00115 relative 10-mer count,0.259 relative 10-mer count
CCAAAAAAAA,0.211 relative 10-mer count,0.0171 relative 10-mer count,0.0966 relative 10-mer count
CACCCCAACC,0.142 relative 10-mer count,0.0061 relative 10-mer count,0.00407 relative 10-mer count
ACCCCCACCA,0.145 relative 10-mer count,0.00573 relative 10-mer count,0.00503 relative 10-mer count
CCCCGCCCGC,0.115 relative 10-mer count,0.00417 relative 10-mer count,0.0018 relative 10-mer count
CCACCCCGCC,0.263 relative 10-mer count,0.00894 relative 10-mer count,0.00503 relative 10-mer count
CCCCCCGCCG,0.104 relative 10-mer count,0.00303 relative 10-mer count,0.0024 relative 10-mer count
CCCCCTCCCC,0.331 relative 10-mer count,0.0149 relative 10-mer count,0.00455 relative 10-mer count
CAGCGTATCC,0.324 relative 10-mer count,0.00174 relative 10-mer count,0.648 relative 10-mer count
CTCCCTCCCC,0.143 relative 10-mer count,0.00927 relative 10-mer count,0.00312 relative 10-mer count
CAAACAAGCA,0.102 relative 10-mer count,0.00362 relative 10-mer count,0.063 relative 10-mer count
CTCCCCCTCC,0.14 relative 10-mer count,0.00784 relative 10-mer count,0.00324 relative 10-mer count
GGGTGGGTGA,0.104 relative 10-mer count,0.00505 relative 10-mer count,0.0012 relative 10-mer count
CCCCACCATC,0.111 relative 10-mer count,0.00477 relative 10-mer count,0.00563 relative 10-mer count
AGGGGGGGTG,0.108 relative 10-mer count,0.00422 relative 10-mer count,0.00252 relative 10-mer count
AAAAAGAAGC,0.126 relative 10-mer count,0.0301 relative 10-mer count,0.0126 relative 10-mer count
AAGCATACCC,0.253 relative 10-mer count,0.076 relative 10-mer count,0.0243 relative 10-mer count
CCCCGCACCC,0.179 relative 10-mer count,0.00812 relative 10-mer count,0.00252 relative 10-mer count
GCACCCCCAC,0.107 relative 10-mer count,0.00523 relative 10-mer count,0.0174 relative 10-mer count
CCGCCCCCCA,0.141 relative 10-mer count,0.0066 relative 10-mer count,0.00252 relative 10-mer count
AAAAACAGTA,0.176 relative 10-mer count,0.00119 relative 10-mer count,0.212 relative 10-mer count
GGTGGTGGGA,0.157 relative 10-mer count,0.00784 relative 10-mer count,0.00455 relative 10-mer count
CCACCCCCAA,0.118 relative 10-mer count,0.00546 relative 10-mer count,0.00491 relative 10-mer count
AAAAAAAAAA,0.186 relative 10-mer count,0.0189 relative 10-mer count,0.0538 relative 10-mer count

# — article PMC13541613, “GHT-SELEX demonstrates unexpectedly high intrinsic sequence specificity and complex DNA binding of many human transcription factors”
